High-throughput results as filed in PubChem.
Wnt act – Wnt/beta-catenin pathway activators, primary screen, cell-based, plate reader, single point. Wnt/beta-catenin reporter cell assay, activator. activation, % at 9.35 µM. 300,000 tested, 1.2% active; in the data active = activation above about 30%, passing the limit was not always enough
MITF TRPM1 HTS – activators of MITF-driven TRPM1 promoter reporter, primary screen, cell-based, SK-MEL-5, luciferase, single point | 300,000 tested, 0.75% active | SK-MEL-5 TRPM1-promoter luciferase, 24 h; % of positive control, neutral wells = 0 | activation, % at 12.5 µM;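 active = mean activation of at least 80% with every replicate also reaching 80%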
AF4-AF9 inh – inhibitors of AF4 peptide binding to AF9, primary screen, biochemical, AlphaScreen, biotin-AF4 peptide, FLAG-AF9, single point | inhibition, % at 10 µM | 350,000 tested, 0.47% active | AID 651704, 2012 | Protein AF-9 (Homo sapiens), P42568;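 active = every replicate reaching a set inhibition limit, whatever the replicate mean, cut at about 25% in these data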
Target sequence (P42568 whole entry, looked up): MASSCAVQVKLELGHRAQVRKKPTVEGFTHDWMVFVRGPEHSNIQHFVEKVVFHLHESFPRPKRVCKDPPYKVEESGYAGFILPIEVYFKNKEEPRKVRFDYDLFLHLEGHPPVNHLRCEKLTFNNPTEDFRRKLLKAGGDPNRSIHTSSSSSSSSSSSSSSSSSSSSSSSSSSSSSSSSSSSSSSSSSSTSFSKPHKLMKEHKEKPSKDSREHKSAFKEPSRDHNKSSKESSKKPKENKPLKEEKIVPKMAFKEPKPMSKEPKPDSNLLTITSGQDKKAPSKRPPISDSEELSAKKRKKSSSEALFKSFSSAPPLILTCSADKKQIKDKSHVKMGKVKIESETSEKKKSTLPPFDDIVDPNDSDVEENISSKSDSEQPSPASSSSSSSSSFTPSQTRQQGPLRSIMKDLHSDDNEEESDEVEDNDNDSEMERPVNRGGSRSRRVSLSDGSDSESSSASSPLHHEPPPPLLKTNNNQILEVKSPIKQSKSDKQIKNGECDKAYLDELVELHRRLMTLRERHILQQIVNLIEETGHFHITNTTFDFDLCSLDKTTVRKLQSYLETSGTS
esBAF inh – Bmi1 luciferase reporter increase in mESCs, primary screen, esBAF inhibitor project, mouse ES cells, Bmi1 luciferase knock-in, single point; 24 h; 100% = twice the neutral-well signal; reporter increase, % at 12.5 µM; 350,000 tested, 2% active; AID 602393, 2012; in the data active = activation above about 40%;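 note: a rise in the Bmi1 reporter signal indicates esBAF inhibition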
FGF22 binding – binders of human FGF22 protein, primary screen, FGF22 synaptogenesis inhibitor project, biophysical, thermal shift, single point; Fibroblast growth factor 22 (Homo sapiens), Q9HCT0; recombinant FGF22 thermal shift, SYPRO orange fluorescence; percent of sucrose octasulfate shift, DMSO zero; activity (Tm shift, normalised), % at 9.99 µM; 340,000 tested, 1.5% active; AID 651658, 2012;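 active = mean Tm shift, scaled 0 neutral to 100 positive control, at about 1.3% or above, every replicate too, limit read from the data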
SMARCA2 activ – SMARCA2 (BRM) function activators, primary screen, cell-based, luminescence, high throughput | 370,000 tested, 1% active | MG213 cells, MMTV-luciferase reporter, dexamethasone, overnight | activation, % at 9.1 µM; in the data active = activation above about 7.8%
Each line names hits and unclear results; the compound was inactive in the other large screens. Only some compounds are listed: those with a hit (about 4.3% of all), similar ones and a draw of the others.

O=C(Nc1ccccc1)N1CCc2ccccc2C1	Wnt act 54, esBAF inh 44 (no result: AF4-AF9 inh, FGF22 binding)
O=C(Nc1nc2ccccc2[nH]1)c1cccc(Br)c1	esBAF inh 51.2
CN(C)c1nc(N)nc(-c2nc3ccccc3s2)n1	Wnt act 31 (no result: esBAF inh)
COC(CNC(=O)c1ccc2c3c(onc13)-c1ccccc1C2=O)OC	Wnt act 71 (no result: MITF TRPM1 HTS, esBAF inh)
CCc1c(O)nc(SCC(=O)c2ccccc2)n(-c2ccccc2)c1=O	none
O=C(O)COc1ccc(Cl)cc1C1CCCCC1	FGF22 binding 43
C/C(=N\NC(=O)COc1ccccc1)c1ccc(O)cc1	none (no result: esBAF inh)
Cc1noc(C)c1S(=O)(=O)Nc1ccc2c(c1)CC(=O)N([C@@H](C)CO)C[C@@H](C)[C@@H](CN(C)S(=O)(=O)c1cn(C)cn1)O2	none (no result: Wnt act, MITF TRPM1 HTS, SMARCA2 activ)
O=C(Nc1ccc(Cl)cc1)c1ccc(CN2CCc3ccccc3C2)cc1	esBAF inh 49
CC(=O)Nc1c(Cl)cc2c(c1Cl)Cc1ccccc1-2	none (no result: esBAF inh)
CCOC(=O)CCCCC(=O)c1[nH]c(=O)[nH]c1CN1CCOCC1	AF4-AF9 inh 85
Cc1ccc(NC(=O)CCc2nnc3ccc(N4CCC5(CC4)OCCO5)nn23)nc1	none
COc1ccc(/C=N/Nc2ccc(C(=O)O)cc2)c(OC)c1OC	MITF TRPM1 HTS 124, esBAF inh 91
COc1cc(C)nc(Oc2ccc(OCc3ccccc3)nn2)n1	none (no result: AF4-AF9 inh, esBAF inh, FGF22 binding)
Clc1cccc(N/N=C/c2ccncc2)c1	MITF TRPM1 HTS 100.9 (no result: AF4-AF9 inh, esBAF inh, FGF22 binding)
CCCNC(=O)[C@@H]1[C@@H](CO)[C@@H]2Cn3c(cccc3=O)[C@H]1N2Cc1cc(F)ccc1F	none (no result: Wnt act, MITF TRPM1 HTS, SMARCA2 activ)
CCCc1cc(C(=O)Nc2ccc(C#N)cc2)no1	none
C[C@@H]1CN([C@H](C)CO)C(=O)c2cc(-c3cccnc3)cnc2O[C@H]1CN(C)C(=O)C1CCC1	none (no result: Wnt act, MITF TRPM1 HTS, SMARCA2 activ)
Cc1ccc(NC(=S)NC(=O)C2CCCCC2)c(Br)c1	esBAF inh 63
Cc1c(C(=O)Nc2ccc3c(c2)CCC3)cccc1[N+](=O)[O-]	MITF TRPM1 HTS 92, esBAF inh 82
COc1ccc(-n2cnc3cc(NC(=O)c4ccco4)ccc32)cc1	none (no result: AF4-AF9 inh, FGF22 binding, SMARCA2 activ)
O=C(Nc1cccnc1)c1ccc([N+](=O)[O-])o1	SMARCA2 activ 7.8
O=C(NC1CCCCCCC1)NC1CCCCC1	Wnt act 58, MITF TRPM1 HTS 91 (no result: AF4-AF9 inh, esBAF inh, FGF22 binding)
Cc1csc(NC(=O)c2ccccc2[N+](=O)[O-])n1	none (no result: Wnt act, MITF TRPM1 HTS, AF4-AF9 inh, FGF22 binding)
CCN1/C(=C2/SC(=S)NC2=O)Sc2ccccc21	FGF22 binding 43 (no result: esBAF inh)
CCc1nc(OCc2ccco2)c2sc3nc4c(cc3c2n1)COC(C)(C)C4	none (no result: MITF TRPM1 HTS, AF4-AF9 inh, FGF22 binding)
C[C@@H]1CCCCO[C@H](CN(C)C(=O)C2CCCCC2)[C@@H](C)CN([C@@H](C)CO)C(=O)c2cc(NC(=O)Nc3cccc4ccccc34)ccc2O1	none (no result: Wnt act, MITF TRPM1 HTS, SMARCA2 activ)
N#Cc1ccsc1NC(=O)COC(=O)c1ccc(NC(N)=O)cc1	MITF TRPM1 HTS 87.2, esBAF inh 47.6
CC(/C=N/NC(=O)c1ccncc1)=C\c1ccccc1	none
C[C@H](CO)N1C[C@H](C)[C@@H](CN(C)Cc2ccc(Oc3ccccc3)cc2)Oc2c(NC(=O)Nc3ccc(C(F)(F)F)cc3)cccc2C1=O	none (no result: Wnt act, MITF TRPM1 HTS, SMARCA2 activ)
C=CCc1cccc(/C=N/NC(=O)c2ccccc2OC)c1O	esBAF inh 44
CCCCOCCCNC(=O)C[C@H]1C[C@@]2(C(=O)OC)C(=C[C@H](C(C)C)O[C@@H]2C2CC2)N(Cc2ccccc2)C1=O	none (no result: MITF TRPM1 HTS, esBAF inh)
Cc1oc2cc(O)ccc2c(=O)c1-c1cnn(-c2ccccc2)c1	none (no result: Wnt act, AF4-AF9 inh, FGF22 binding)
Cc1noc(C)c1NC(=O)N(C)C[C@H]1Oc2c(NC(=O)C3CCOCC3)cccc2C(=O)N([C@H](C)CO)C[C@H]1C	none (no result: Wnt act, MITF TRPM1 HTS, SMARCA2 activ)
Cc1noc(N)c1C1(O)C(=O)N(C(C)C)c2ccccc21 (stereo not drawn)	FGF22 binding 43.1
C[C@H](NC(=O)[C@@H]1N[C@@H]2c3ccc(-c4cncnc4)c(=O)n3C[C@@H]2[C@H]1CO)c1ccccc1	none (no result: Wnt act, MITF TRPM1 HTS, SMARCA2 activ)
